# High-throughput results as filed in PubChem BioAssay.
# Pf growth 96h – inhibits malaria parasite growth, 96 h | P. falciparum luciferase reporter growth, 96 h | Potency, µM (highest dose often 28.7 µM), for the others: at the highest dose activity change, negative = inhibition, usual class: inhibitors | 6.9% of 320,000 active
#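 Cell-based qHTS: luciferase-tagged P. falciparum in erythrocytes (2% hematocrit, 0.05% parasitemia final) incubated with compounds for 96 hours, 37 C, 5% CO2; luciferase detection reagent then added and luminescence measured.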
# AMA1-RON2 inh – AMA1-RON2 (P. falciparum) interaction inhibition; AlphaScreen AMA1-biotinylated RON2 peptide binding; Potency, µM (top dose mostly 58.2 µM), without a hit: top-dose activity change, negative = inhibition, most hits filed as inhibitors; 0.2% of 360,000 active;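 further: 0% = vehicle wells and -100% = peptide control; nearly all actives have a fitted effect of over 45% in size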
#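 AMA1 (3D7) with his tag at 25 nM final met compounds first, then biotinylated RON2 peptide at 25 nM; detection used donor plus acceptor beads, 10 µg/mL apiece, read by AlphaScreen after 30 min at room temperature.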
# Pf growth 48h – inhibits P. falciparum growth in the first generation, 48 h; P. falciparum luciferase growth in erythrocytes, 48 h; Potency, µM (titrated, usually from 28.7 µM), for inactives: top-dose activity change, negative = inhibition, most hits filed as inhibitors; 5.9% of 310,000 active; AID 504832
#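 Growth was read as firefly luciferase luminescence after a 48 h, 37 C, 5% CO2 exposure of compounds to reporter-bearing P. falciparum cultures (0.1% parasitemia, 2% hematocrit final) in Albumax-supplemented RPMI 1640.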
# VACV Venus inh – inhibitors of vaccinia virus (Venus reporter); Vaccinia virus Venus reporter expression, fluorescence; Potency, µM (highest dose often 36.5 µM), without a hit: top-dose activity change, negative = inhibition, actives largely listed as inhibitors; 0.46% of 330,000 active; AID 720580; calls by dose curve; tested in A549 cells; further: nearly all actives have a fitted effect of over 30% in size
# VACV mCherry inh – inhibitors of vaccinia virus infection (mCherry reporter signal) | Vaccinia virus mCherry reporter infection, fluorescence | Potency, µM (doses to about 36.5 µM), for the others: top-dose activity change, negative = inhibition, hits mostly inhibitors | 0.63% of 310,000 active | AID 720579; calls by dose curve; tested in A549 cells; further: nearly all actives have a fitted effect of over 35% in size
# * hit, by the source's call; i = inactive; ? = inconclusive; nt = no result shown; [ ] = another dose, or the depositor's remark. Shown are actives, neighbours in structure and some others; about 8.7% of the full set was active somewhere. Unless noted, the call rests on the fitted dose curve; in most records, active means well fitted curve in the direction sought with a large enough effect; inconclusive means small, poorly fitted or top-dose-only effect, or another doubt; inactive means no such curve, though single readings can be large; an effect the other way counts as inactive or inconclusive. Unless noted, on the % scale 0 is the no-effect control and ±100 the full control effect; potency means the concentration at half of the fitted maximal effect.
SMILES,Pf growth 96h,AMA1-RON2 inh,Pf growth 48h,VACV Venus inh,VACV mCherry inh
CC(C)c1nnc(NC(=O)c2ccc(N3C(=O)CCC3=O)cc2)s1,0%,-4%,-29%,-14%,-13%
O=[N+]([O-])c1cc(Cl)cc(/C=N\Nc2ccccn2)c1O,?,44%,?,?,2.2µM*
CCOc1cccc(NC(=O)C2CC(=O)N(C)C(=Nc3cccc(OC)c3)S2)c1 (stereo not drawn),nt,nt,nt,-15%,-13%
CCn1cc(/C=C/c2cc[n+](C)cc2)c2ccccc21,0.21µM*,4%,0.37µM*,nt,nt
Cc1cc(NC(=O)c2ccccc2)n(-c2ccccc2)n1,1.9µM*,5%,-6%,nt,nt
Cc1ccc(N2C(=O)C(CC(=O)Nc3ccccc3)N(CCC3=CCCCC3)C2=O)cc1 (stereo not drawn),nt,nt,nt,-11%,-19%
CCOC(=O)c1csc(N/N=C2\CCc3ccccc32)n1,13µM*,-1%,nt,-17%,?
COc1ccc(CC(C#N)(CO)c2nc3ccccc3[nH]2)cc1 (stereo not drawn),2.3µM*,-5%[11.6 µM],?,-29%,?
COc1ccc(C2C(C(=O)Nc3cccnc3)=C(C)Nc3nc(-c4cccs4)nn32)cc1OC (stereo not drawn),9%,-10%,6%,-2%,2%
COc1ccc(Cn2c(=O)c3oc4ccccc4c3n(Cc3cccc(C)c3)c2=O)cc1,nt,nt,nt,-9%,-3%
Oc1ccccc1/C=N/Nc1ncc(Br)cn1,-102%,29%,2.1µM*,?,?
CN(Cc1ccccc1)C(=O)c1ccco1,12µM*,-11%,17%,-5%,i
O=S(=O)(c1ccc(Br)cc1)c1nc(-c2ccccc2)oc1NCCN1CCOCC1,9.3µM*,-17%,?,-2%,-15%
CCCS(=O)(=O)N1CCCC(C(=O)NCCCN(CC)c2cccc(C)c2)C1 (stereo not drawn),?,-7%,-14%,-22%,nt
COc1ccccc1CNCc1cc(Br)ccc1OC,?,8%,12µM*,-15%,-25%
CCN(CC)C(=O)COc1coc(CN2CCN(c3cccc(Cl)c3)CC2)cc1=O,8.3µM*,-6%,-12%,-7%,-12%
COc1ccc(OCC(=O)Nc2ccc(N3CCN(C(=O)c4ccccc4)CC3)c(Cl)c2)cc1,-78%,-7%,8.3µM*,?,?
CCC(=O)N1CCc2cc(S(=O)(=O)NCCC(=O)Nc3ccc(C)cc3C)ccc21,nt,nt,nt,-10%,-7%
CC(C)CN(CCNC(=O)c1cn(C)c2ccc(S(=O)(=O)N3CCCC3)cc2c1=O)CC(C)C,9.3µM*,-3%,-2%,-7%,-25%
CCOC(=O)c1cc(CC)sc1NC(=O)C(c1ccccc1)c1ccccc1,8.3µM*,-16%,?,-12%,i
Cc1cc(CNC(=O)CCN2Cc3cc(Cl)ccc3OC(C)C2)nn1C (stereo not drawn),nt,nt,nt,-2%,-5%
O=C1C=C(c2cccc(CO)c2)C[C@@H](c2ccc(F)cc2)C1,2.1µM*,1%,2.3µM*,-9%,-30%
CCN(CC)c1ccc(N=Cc2ccccc2[N+](=O)[O-])cc1,-104%,18µM*,2.3µM*,?,?
Oc1ccc(NC(=S)N=Nc2c(O)[nH]c3ccccc23)cc1,37%,35%,-5%,-19%,?
O=C(NCC(=O)N(c1cccnc1)C(C(=O)NC1CCCC1)c1cccs1)c1cccs1 (stereo not drawn),12µM*,6%,-2%,nt,nt
SMILES,Pf growth 96h,AMA1-RON2 inh,Pf growth 48h,VACV Venus inh,VACV mCherry inh
S=C(NC1CCCCC1)N1CCOCCOCCN(C(=S)NC2CCCCC2)CCOCCOCC1,10µM*,?,?,?,-21%
CCC(c1nnnn1Cc1ccco1)N(Cc1ccccc1OC)Cc1cc2cc(C)ccc2[nH]c1=O (stereo not drawn),?,5%,1.5µM*,-6%,nt
O=C1C=C(Nc2ccc(O)cc2)C(=O)c2ccccc21,-104%,?,98%,?,?
Cc1csc(NC(=O)CCSCCc2ccccn2)n1,9.3µM*,0%,nt,-21%,i
COc1cccc(OC)c1C(=O)NC(C)C12CC3CC(CC(C3)C1)C2 (stereo not drawn),?,-14%,nt,-9%,-17%
COc1ccc(C(=O)Nc2ccccc2NC(=O)c2ccco2)c(OC)c1,38%,10%,?,nt,nt
CC(=O)n1c(-c2ccccc2)c(CO)c2ccccc21,?,-1%,31%,-5%,3%
COc1cccc(CNC(=O)Cn2c(SCC(=O)Nc3ccc(F)cc3)nc3ccccc32)c1,nt,nt,nt,-13%,-27%
O=C(Nc1ccc2nc(SCC(=O)N3CCCC3)sc2c1)c1ccccc1F,nt,nt,nt,-21%,-24%
COCC1CCCN(Cc2ccc3c(c2)CN(C(=O)c2cn4ccc(C)cc4n2)CCO3)C1 (stereo not drawn),nt,nt,nt,-1%,-8%
CCN1CCN(Cc2ccc(NC(=O)c3ccc(C)c(NC(=O)c4cncc(-c5cccs5)c4)c3)cc2C(F)(F)F)CC1,nt,?,nt,16µM*,?
COc1ccc(OC)c(Nc2ncnc3c2nc2n3CCCC2)c1,nt,nt,nt,-14%,-4%
Cc1ccc(N(C)C(=O)Cn2nc(Cc3ccncc3)c3ccccc3c2=O)cc1C,nt,nt,nt,-11%,-12%
CC1CCN(S(=O)(=O)c2cc(C(=O)N3CCN(c4ncccn4)CC3)ccc2Br)CC1,7.4µM*,-14%,?,-25%,-14%
COc1ccc(C2C(C(=O)Nc3cc(C)on3)c3ccccc3C(=O)N2C)cc1 (stereo not drawn),-8%,21%,?,nt,nt
Brc1ccccc1-c1nnc(SCc2nc3ccccc3s2)o1,278%,9%,250%,3%,i
Cc1ccc(C)c(CN2CCC(n3nnc4cc(F)ccc43)CC2)c1,13µM*,-5%,8.3µM*,-20%,-19%
COC(=O)c1ccc(C23CC4(C2)[C@H](CN(Cc2ccc(C(F)(F)F)cc2)[C@@H]4c2ccccc2)C3c2ccc(Cl)nc2)cc1 (stereo partly drawn),12µM*,10%,5.2µM*,-22%,-14%
C[C@]12O[C@H](C[C@]1(O)CO)n1c3ccccc3c3c4c(c5c6ccccc6n2c5c31)CNC4=O,0.15µM*,nt,0.17µM*,nt,nt
COc1ccc(-c2cc(C(=O)Oc3ccc(C#N)cc3)no2)cc1,nt,nt,nt,-2%,-5%
Cc1cc(C)n2c(Nc3ccccc3)c(-c3ccccc3)nc2n1,nt,nt,nt,-5%,-6%
COc1ccc(Cn2c(C(=O)O)c(CNCC(C)c3ccccc3)c3ccc(OC)cc32)cc1 (stereo not drawn),nt,nt,nt,-19%,-12%
CCC(C)(C)n1nnnc1C(c1ccc(OC)c(OC)c1)N1CCN(c2ccc(OC)cc2)CC1 (stereo not drawn),2%,-25%,nt,11%,nt
CCOc1cc(-c2noc(N)c2C(=O)OC)cc(OCC)c1OCC,12µM*,14%,-14%,-7%,-12%
CCOC(=O)c1c(NC(=O)Nc2ccc(F)cc2)sc2c1CCN(C)C2,?,0%,8.3µM*,-9%,-1%
c1ccc(C2(c3ccccc3)CC2C2=NCCN2)cc1 (stereo not drawn),13µM*,nt,?,nt,nt
